The record followed here is ChEMBL document CHEMBL3988442, “University of Dundee, Small-Polar-MMV Screening Library” (2021).

Several values for one entry are separate records, joined by “and”; a condition that tells them apart may be missing. Identical values can stand only once. Among all 53,000 compounds or so, about 900 (1.7%) showed an effect of 50% or more. The list comes from a sample in which strong results are over-represented; it also holds similar structures and randomly drawn compounds.

In this experiment the test system is Mycobacterium tuberculosis. The experiment is described as follows: Cornell - Phenotypic assay to identify agents that inhibit growth of Mycobacterium tuberculosis. Format: functional. On the set-up: scale not given: direction of the effect not stated beside the values.

As to `O=C1CC(c2ccccc2C(F)(F)F)c2sc(N3CCOCC3)nc2N1` (stereo not drawn), the “Percent Effect” value (10 mM as filed; unlikely as a test dose) was 43.16%. In the case of `CC(C)C(NC(=O)c1nc(N2CCOCC2)ncc1Cl)c1cccs1` (stereo not drawn), under “10 mM as filed; unlikely as a test dose”, the “Percent Effect” value is given as 19.79%. Turning to `Fc1cc(Cl)cnc1N1CCCC(c2nccn2Cc2ccccn2)C1` (stereo not drawn), where the note is “10 mM as filed; unlikely as a test dose”, the “Percent Effect” value came out at 15.7%. As for `COc1ccc(CNC(=O)CNc2ccccc2OC)cc1`, under “10 mM as filed; unlikely as a test dose”, the “Percent Effect” value is 22.93%.

On to `CCCN1CCC(c2nc3ccc(-c4ccncc4)cn3n2)CC1.O=C(O)C(F)(F)F.O=C(O)C(F)(F)F`, for which the “Percent Effect” value (10 mM as filed; unlikely as a test dose) is -17.17%. Regarding `Cc1c(CN2CCOCC2)c(O)n(CCc2ccccc2)c(=O)c1C#N`, the “Percent Effect” value (10 mM as filed; unlikely as a test dose) turned out to be 66.79%. Take `CN1C[C@@H](C(=O)NC2CC2)[C@@]2(COc3ccc(F)cc3C2=O)C1`: the “Percent Effect” value (10 mM as filed; unlikely as a test dose) is given as -27.17%.

Turning to `COCCN(C)C(C(=O)O)c1ccc(Cl)c(F)c1` (stereo not drawn), the “Percent Effect” value (10 mM as filed; unlikely as a test dose) was found to be -23.65%. Take `COC(=O)c1occc1Cn1cc(Br)cn1`: where the note is “10 mM as filed; unlikely as a test dose”, the “Percent Effect” value was found to be -5.91%. `CSc1nsc(SCC(=O)c2cc3c(cc2Cl)NC(=O)C3)n1`: under “10 mM as filed; unlikely as a test dose”, the “Percent Effect” value turned out to be 71.22%. Turning to `CC(C)Oc1cccc(-c2nc3c([nH]2)CCCNC3=O)c1`, the “Percent Effect” value (10 mM as filed; unlikely as a test dose) was -4.933%. The same measure, in the same setting: with `CCCC(NC(=O)c1occc1C)c1nnn[nH]1` (stereo not drawn) the figure was -83.42%; with `CC(CN1CCOCC1)NC(=O)NCc1cccs1` (stereo not drawn), -17.54%. `CC(=O)N1CCC(c2ncc(C(=O)Nc3ccc(F)cc3)c(C)n2)CC1`: under “10 mM as filed; unlikely as a test dose”, the “Percent Effect” value is recorded as 4.765%. `Cc1ccccc1C(C(=O)NCCSC(C)C)N(C)C` (stereo not drawn): the “Percent Effect” value (10 mM as filed; unlikely as a test dose) was 29.49%.

In the case of `CC(Cn1cccn1)NCc1csc(-c2ccsc2)n1` (stereo not drawn), the “Percent Effect” value (10 mM as filed; unlikely as a test dose) is recorded as 13.88%. For `Cc1cc(NC(=O)C(C)C)n(-c2nc(C)c(C)c(=O)[nH]2)n1`, for the setting “10 mM as filed; unlikely as a test dose”, the “Percent Effect” value stood at 105.9%. With `CCOc1ncccc1NC(=O)N1CCC(n2cncn2)CC1`, the “Percent Effect” value (10 mM as filed; unlikely as a test dose) is given as 14.59%.

Turning to `c1ccc(Cc2nc(CNCCn3cccn3)cs2)cc1`, under “10 mM as filed; unlikely as a test dose”, the “Percent Effect” value came to 73.18%. On to `O=C(O)C(F)(F)F.c1cnc(N2CCO[C@H]3[C@H](OCC4CCOCC4)CC[C@@H]32)nc1`, for which the “Percent Effect” value (10 mM as filed; unlikely as a test dose) was -2.783%. On the same count and under the same terms, to `O=C1NC2(CCc3ccccc31)CCN(C(=O)c1ccncc1)C2` (stereo not drawn) belongs 9.772%. Turning to `O=C(Cc1cccc(O)c1)N1CCCC(O)(CN2CCCC2)CC1` (stereo not drawn), under “10 mM as filed; unlikely as a test dose”, the “Percent Effect” value is on record as -1.621%. As to `Cc1ccc2c(c1)[C@@H](CC(=O)N(C)C)CCO2`, where the note is “10 mM as filed; unlikely as a test dose”, the “Percent Effect” value was determined as 3.607%. As for `O=C(NCC(=O)N1CCc2ccccc2C1)c1ccoc1`, the “Percent Effect” value (10 mM as filed; unlikely as a test dose) is reported as -20.14%. As to `COc1c(CNC2CCOc3ccccc32)c(C)nn1C` (stereo not drawn), the “Percent Effect” value (10 mM as filed; unlikely as a test dose) came to 23.56%.

Consider `Cc1cccnc1CN(C)C(C(=O)O)c1ccc(C(C)(C)C#N)cc1` (stereo not drawn), for which the “Percent Effect” value (10 mM as filed; unlikely as a test dose) is reported as 37.7%. On to `CN(CC(O)C1CC1)C(=O)Nc1cc(F)cc(Br)c1` (stereo not drawn), for which the “Percent Effect” value (10 mM as filed; unlikely as a test dose) is 5.584%. As to `CCN1CCC2(CC1)CN(CCO)c1ccccc12`, the “Percent Effect” value (10 mM as filed; unlikely as a test dose) is -37.58%. The same measure, in the same setting: to `COc1ccc(N2CCN(C(=O)COc3c(C)occc3=O)CC2)cc1` belongs 55.27%; to `COc1ccc(C(=O)N2CCOc3ccncc32)cc1`, 9.514%.

Take `CC(c1ccc(F)cc1F)N1CCN(CCC(=O)NC(N)=O)CC1` (stereo not drawn): the “Percent Effect” value (10 mM as filed; unlikely as a test dose) is given as -2.983%.

Consider `Nc1ncc(-c2ccc(F)cc2)c(C2CCCNC2)n1` (stereo not drawn), for which the “Percent Effect” value (10 mM as filed; unlikely as a test dose) is 2.627%. On to `COCCN1C(=O)CC(N2CCN(c3ccccc3)CC2)C1=O` (stereo not drawn), for which the “Percent Effect” value (10 mM as filed; unlikely as a test dose) was 12.26%.

Take `Cn1cnnc1SCc1cc2c(cc1Cl)OCO2`: the “Percent Effect” value (10 mM as filed; unlikely as a test dose) is reported as 23.01%. Turning to `Cc1ccccc1CNC(=O)CNc1ccc(OC2CCOC2)cc1` (stereo not drawn), the “Percent Effect” value (10 mM as filed; unlikely as a test dose) was found to be 74.57%. As for `Cc1cc(F)ccc1N1CCCC(Nc2nccn3cnnc23)C1=O` (stereo not drawn), for the setting “10 mM as filed; unlikely as a test dose”, the “Percent Effect” value was determined as -2.577%.

Turning to `CCOC(=O)CC(c1cccc(OC)c1OC)c1c(C)[nH][nH]c1=O` (stereo not drawn), the “Percent Effect” value (10 mM, 10 mM as filed; unlikely as a test dose) was 39.38% and 50.02%. On to `CC(OCC1CC1)C(=O)Nc1ccn(Cc2ccccc2)n1` (stereo not drawn), for which, for the setting “10 mM as filed; unlikely as a test dose”, the “Percent Effect” value was -1.057%. Regarding `c1ccc(CNc2ccccc2N2CCCC2)nc1`, the “Percent Effect” value (10 mM as filed; unlikely as a test dose) is 18.15%.

Turning to `Cc1ccc(NC(=O)CNc2cccc(C(N)=O)c2C)c(C)c1`, where the note is “10 mM as filed; unlikely as a test dose”, the “Percent Effect” value is -29.06%. For the compound `Cc1cc(-c2cnc(N3CCOCC3)nc2-c2cccnc2C)on1`, the “Percent Effect” value (10 mM as filed; unlikely as a test dose) was 6.202%. Regarding `CN(Cc1nnc(C2CC2)n1C)C1CCN(Cc2ccc(F)cc2)C1` (stereo not drawn), the “Percent Effect” value (10 mM as filed; unlikely as a test dose) is given as 10.51%. Consider `CN(C)[C@@H]1CN(C(=O)c2cc3cccc(F)c3[nH]2)C[C@H]1O`, for which the “Percent Effect” value (10 mM as filed; unlikely as a test dose) was 57.85%. In the case of `CC(C)N1CC2(CCCN(c3ccccn3)C2)CCC1=O` (stereo not drawn), the “Percent Effect” value (10 mM as filed; unlikely as a test dose) is listed as 8.106%. As for `CCN1CCCC(NC(=O)CCn2c(C(F)F)cc3cccnc32)C1` (stereo not drawn), the “Percent Effect” value (10 mM as filed; unlikely as a test dose) is given as 6.84%. Turning to `Cc1n[nH]/c(=N\C(=O)c2c3c(nc4onc(C)c24)CCC3)s1`, the “Percent Effect” value (10 mM as filed; unlikely as a test dose) was 20.11%. Take `NC(=O)C1=NN2C(=NS(=O)(=O)c3ccccc32)N1`: the “Percent Effect” value (10 mM as filed; unlikely as a test dose) was found to be 18.26%. `Cc1cccc(NC2CCN(C(=O)Nc3cn[nH]c3)CC2)n1`: under “10 mM as filed; unlikely as a test dose”, the “Percent Effect” value is given as 5.834%. Consider `CCc1cn[nH]c1C1CCN(c2cc(C)c3cc(OC)ccc3n2)CC1`, for which the “Percent Effect” value (10 mM as filed; unlikely as a test dose) is 4.644%. For the compound `Cl.NCC(=O)N1CCCC1c1n[nH]cc1-c1ccccc1F` (stereo not drawn), under “10 mM as filed; unlikely as a test dose”, the “Percent Effect” value came out at -8.12%. For `CCc1cc(N(C)Cc2ccncn2)n2nccc2n1`, where the note is “10 mM as filed; unlikely as a test dose”, the “Percent Effect” value is -22.97%.

Regarding `CCCn1nnnc1CN(c1ccc(N2CCOCC2)cc1)C(C)C`, the “Percent Effect” value (10 mM as filed; unlikely as a test dose) stood at 100.7%.

In the case of `Cc1nn(C)c(C)c1C(=O)NCc1cc(N(C)C)nc2ccccc12`, the “Percent Effect” value (10 mM as filed; unlikely as a test dose) was -29.39%.

As for `Nc1cc(-c2cccs2)nn(CC(=O)NCC2CCCCC2)c1=O`, the “Percent Effect” value (10 mM as filed; unlikely as a test dose) was 91.2%. For the compound `CCn1c(N)nc2cc(C(=O)N(C)Cc3cc(C(C)(C)C)n[nH]3)cnc21`, for the setting “10 mM as filed; unlikely as a test dose”, the “Percent Effect” value worked out at 12.68%. For the compound `Fc1ccc(CNCCn2cccn2)cc1F`, the “Percent Effect” value (10 mM as filed; unlikely as a test dose) is -21.78%. With `Cc1nn(-c2ccc(F)cc2)c2[nH]nc(N)c12`, the “Percent Effect” value (10 mM as filed; unlikely as a test dose) is recorded as 67.22%. For `O=C(CN1CCC(c2ccccc2)CC1)NCc1cc2n(n1)CCNC2`, the “Percent Effect” value (10 mM as filed; unlikely as a test dose) is -6.243%.

Consider `O=C(CC1CCc2ccccc21)N1CCC(C(=O)O)(n2ccnc2)CC1` (stereo not drawn), for which, for the setting “10 mM as filed; unlikely as a test dose”, the “Percent Effect” value is recorded as -2.815%. For `CCC1CCCCN1C(=O)Cn1nc(-c2ccc(C)o2)cc(N)c1=O` (stereo not drawn), the “Percent Effect” value (10 mM as filed; unlikely as a test dose) is given as -6.265%. With `CN1C(=O)C(C)(C)COc2ccc(NS(=O)(=O)Cc3ccccc3)cc21`, under “10 mM as filed; unlikely as a test dose”, the “Percent Effect” value is -4.912%. `Cc1nc(C)n(CC2CCCCN2Cc2cn3ccccc3n2)n1` (stereo not drawn): the “Percent Effect” value (10 mM as filed; unlikely as a test dose) is -36.82%. As for `COc1ccc(Cl)cc1-c1nc(N)nc(N)n1`, for the setting “10 mM as filed; unlikely as a test dose”, the “Percent Effect” value was -5.371%.
